Compound activity as filed in PubChem BioAssay.
Only some compounds are listed: those with a hit (about 10% of all), similar ones and a draw of the others.
Lamin A splicing = qHTS Assay for Modulators of Lamin A Splicing | HeLa LMNA splicing GFP/RFP minigene ratio, 48 h | Potency, µM (doses to about 46.1 µM), usual class: inhibitors | hit rate 0.01% among 200,000; active = well fitted inhibition curve with a large enough effect in the signal ratio, with a control signal flat, not every such curve was filed as active; inconclusive = small, poorly fitted or top-dose-only effect, or effect the other way, or a change in a side signal; the % refers to the signal ratio
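S3 HeLa cells stably expressing lamin A-EGFP splicing minigene plus DsRed2, 600 cells/well, 48 h compound exposure at 37C. Laser-scanning cytometry; analysed as GFP (500-530 nm)/RFP (575-640 nm) total intensity ratio; 0.5% DMSO vehicle.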
PNC inhibitor = High Content Assay for Compounds that inhibit the Assembly of the Perinucleolar Compartment | PC3M PTB-GFP, PNC prevalence imaging, 16 h; hits give low values | activity change (PNC), negative = inhibition, % at 10 µM | hit rate 3.1% among 140,000 | AID 2417, 2010;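 active = readout at or below -70, meaning at least 70% loss of cells showing the perinucleolar compartment, a nuclear body marking cancer cells; inconclusive = readout between -30 and a set limit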
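Read-out is percentage of cells bearing a perinucleolar compartment, from automated 20x imaging of fixed, Hoechst-stained PC3M PTB-GFP cells. Cells were seeded 4 h, then exposed 16 h to compound (23 nl of library stock) in duplicate plates.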
ALDH1A1 block = qHTS Assay for Inhibitors of Aldehyde Dehydrogenase 1 (ALDH1A1) | Purified ALDH1A1, NADH fluorescence, propionaldehyde substrate | hit rate 7.3% among 220,000 | Aldehyde dehydrogenase 1A1 (Homo sapiens), P00352 | Potency, µM (highest dose often 75.3 µM), hits mostly inhibitors | AID 1030, 2008
Target sequence (P00352 whole entry, looked up): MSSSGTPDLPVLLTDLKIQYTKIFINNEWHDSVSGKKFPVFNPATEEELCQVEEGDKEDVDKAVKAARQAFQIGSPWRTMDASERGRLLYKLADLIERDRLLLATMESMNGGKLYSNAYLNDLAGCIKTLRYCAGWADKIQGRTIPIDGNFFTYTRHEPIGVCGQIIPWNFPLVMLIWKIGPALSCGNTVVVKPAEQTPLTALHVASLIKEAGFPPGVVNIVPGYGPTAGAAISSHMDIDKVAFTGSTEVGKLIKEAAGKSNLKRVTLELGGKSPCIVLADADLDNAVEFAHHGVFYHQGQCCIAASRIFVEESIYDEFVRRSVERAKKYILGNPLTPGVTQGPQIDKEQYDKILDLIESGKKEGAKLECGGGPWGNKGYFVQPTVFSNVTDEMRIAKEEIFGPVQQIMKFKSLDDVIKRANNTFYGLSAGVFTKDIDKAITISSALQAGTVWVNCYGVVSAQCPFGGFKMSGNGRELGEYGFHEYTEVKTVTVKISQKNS
HPGD block = qHTS Assay for Inhibitors of HPGD (15-Hydroxyprostaglandin Dehydrogenase); 15-hydroxyprostaglandin dehydrogenase [NAD(+)] (Homo sapiens), P15428; purified HPGD, NADH fluorescence kinetic, PGE2 substrate; Potency, µM, hits mostly inhibitors; hit rate 4.3% among 150,000
Target sequence (P15428 whole entry, looked up): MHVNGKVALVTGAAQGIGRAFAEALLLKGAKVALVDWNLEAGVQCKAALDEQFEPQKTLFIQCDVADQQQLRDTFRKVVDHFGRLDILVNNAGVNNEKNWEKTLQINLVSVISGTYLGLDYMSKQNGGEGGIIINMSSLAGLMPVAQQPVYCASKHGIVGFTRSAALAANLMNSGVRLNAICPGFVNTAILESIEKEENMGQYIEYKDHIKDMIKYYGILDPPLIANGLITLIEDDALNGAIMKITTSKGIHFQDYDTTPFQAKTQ
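20 nM HPGD preincubated 15 min at room temperature with compound in 50 mM Tris-HCl pH 8, 0.01% Tween 20. Started with 1 mM NAD+ and 30 uM prostaglandin E2; NADH fluorescence (360/450 nm) read 5 times over 30-s intervals, last minus first.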
IMPase cell inh = qHTS Assay for Identifying the Cell-Membrane Permeable IMPase Inhibitors; CHO-M1 cells, IP1 accumulation, HTRF TR-FRET ratio; inhibition (IP1 accumulation), % at 46.1 µM; AID 901, 2007; 120,000 tested, under 10 active; Inositol monophosphatase 1 (Rattus norvegicus), P97697; active = well fitted curve in the direction sought with a large enough effect in the signal ratio, not every such curve was filed as active; inconclusive = small, poorly fitted or top-dose-only effect, or a change in a side signal; inactive = no such curve, though single readings can be large or run the other way; the % refers to the signal ratio;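 also: cells stimulated with carbachol in lithium chloride buffer; higher means more IMPase inhibition seen as more IP1 and lower FRET ratio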
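Measured: the HTRF emission ratio (665/620 nm) plus the 620 nm donor channel, each fitted to the Hill equation to give AC50. Cells were CHO-M1 given compounds up to 46 uM and a 30 min carbachol stimulation at 37C.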
KinaseGlo FLuc = Counterscreen for Luciferase (Kinase-Glo TM) Inhibition; Potency, µM (highest dose often 38.3 µM), most hits filed as inhibitors; Kinase-Glo luciferase, ATP luminescence, 8 min; hit rate 0.28% among 200,000; Luciferin 4-monooxygenase (Photuris pensylvanica), Q27757; AID 1379, 2008; active = well fitted inhibition curve with a large enough effect; inconclusive = small, poorly fitted or top-dose-only effect; also: nearly all actives have a fitted effect of over 60% in size
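Compound is pinned into ATP-containing buffer (10 uM ATP, imidazole pH 7.2, 7 mM MgCl2). Kinase-Glo luciferase reagent is then added. Light output is recorded following an 8-min room-temperature incubation.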
Hits are given with their value; i = inactive; ? = inconclusive; nt = no result given; [ ] = another dose, or the depositor's remark. Unless noted, calls follow the shape of the dose curve; as a rule, active = well fitted inhibition curve with a large enough effect (not every such curve was filed as active); inconclusive = small, poorly fitted or top-dose-only effect, or another doubt; inactive = no such curve, though single readings can be large or run the other way.

SMILES	Lamin A splicing	PNC inhibitor	ALDH1A1 block	HPGD block	IMPase cell inh	KinaseGlo FLuc
CC(=O)C1(C)CC2(CC(C)(C)OC2=O)C(=O)O1 (stereo not given)	nt	nt	i	i	nt	i
NNS(=O)(=O)c1ccc(Cc2ncc(C(F)(F)F)cc2Cl)s1	i	?	3.16µM	i	i	i
CC1(C(=O)O)C=CCN1C(=O)c1ccccc1 (stereo not given)	i	?	i	i	nt	i
O=C(CCN1CCC(c2ccccc2)C1)c1ccc2c(c1)OCCO2 (stereo not given)	?	?	0.11µM	i	i	i
Cc1noc(C)c1C(=O)NNc1ccc(C(C)C)cc1	nt	nt	11µM	nt	nt	nt
COC(=O)C1=C(C)[C@@H](O)[C@@H](C)[C@](C)(c2cc(OC)c(C)c(OC)c2COc2ccccc2)O1	nt	nt	i	i	nt	i
COc1ccc(NC(=O)CC(C)n2nc(C)cc2C)cc1Cl (stereo not given)	i	nt	nt	nt	nt	nt
COc1ccc(-n2c(-c3cccc(C)c3[N+](=O)[O-])n[nH]c2=S)cc1	i	-109	?	35µM	i	i
CCc1nc(Nc2ccc(OC)c(OC)c2)c2nnn(Cc3ccccc3Cl)c2n1	?	-118.9	?	?	i	i
CN(CCCNS(=O)(=O)c1cccc2cccnc12)Cc1ccccc1	i	i	14µM	i	i	i
COc1ccc(NC(=O)CCNS(=O)(=O)c2ccc3c(c2)CCCC(=O)N3)cc1	i	nt	nt	nt	nt	nt
COc1ccccc1-c1nc2n(n1)C(c1ccccc1Cl)C(C(=O)Nc1cccnc1)=C(C)N2 (stereo not given)	nt	nt	nt	nt	i	nt
Cc1cc(C)c(NC(=O)Cn2nc(-c3ccncc3)ccc2=O)c(C)c1	i	nt	nt	nt	nt	nt
CC(=O)NCCNc1nc(-c2cccnc2)nc2ccccc12	i	nt	i	nt	nt	nt
COc1ccc(C(=O)CN2CCN(c3ccc(F)cc3)CC2)cc1OC	i	i	12.6µM	i	i	i
NC(CO)(CO)CO	?	nt	i	i	nt	i
COc1cccc(C2=CC(c3ccc(OC)c(OC)c3)NC(=S)N2)c1 (stereo not given)	nt	nt	14µM	nt	nt	nt
CCOC(=O)c1c(C)[nH]c(C)c1C(=O)CN1C(=O)NC(CC(C)C)C1=O (stereo not given)	i	-94	i	i	i	i
COc1ccc(C(=O)C2CCCN(C(=O)c3cccs3)C2)cc1F (stereo not given)	i	nt	?	nt	nt	i
Nc1nc(SCc2nc3sc4c(c3c(=O)[nH]2)CCCC4)n[nH]1	?	i	?	i	nt	i
COCCCNC(=O)c1nc2c(nnn2Cc2cc(C)ccc2C)c(=O)[nH]1	i	i	i	0.45µM	i	i
CC(C)COc1cccc(C(=O)NC(=S)Nc2cccc(NC(=O)c3ccccc3Cl)c2)c1	i	i	10µM	i	i	i
COc1ccccc1NC(=O)c1cc2c(=O)n(Cc3cccs3)ccc2nc1C	i	nt	nt	nt	nt	nt
O=C(c1ccc(Cl)cc1)c1cc([N+](=O)[O-])ccc1N1CCOCC1	i	nt	?	nt	nt	i
Cc1ccc2c(=O)c(C(=O)c3ccc(F)cc3)cn(CC(=O)Nc3ccc4c(c3)OCCO4)c2n1	i	nt	nt	nt	nt	nt
SMILES	Lamin A splicing	PNC inhibitor	ALDH1A1 block	HPGD block	IMPase cell inh	KinaseGlo FLuc
C[n+]1cc[nH]c1SCC(=O)c1ccccc1	i	i	25µM	i	i	i
CC1CCCCN1CCCNC(=O)c1ccc2c(c1)sc1nc(-c3ccc(F)cc3)cn12 (stereo not given)	i	nt	nt	nt	nt	nt
Cc1ccc(NC(=O)CNc2ccc(N3CCOCC3)cc2)cc1S(=O)(=O)N(C)C	i	nt	10µM	nt	nt	i
COc1ccc(NC(=O)CSc2nc3nc(C)c(Cc4ccccc4)c(C)n3n2)cc1OC	i	nt	nt	nt	nt	nt
Cc1ccc(C)c(N2CN(CCC3=CCCCC3)CNC2=S)c1	nt	nt	i	nt	nt	nt
COC(=O)c1ccccc1NC(=O)CSc1nnc(-c2ccncc2)o1	?	i	17.8µM	i	i	i
COc1cccc(C2(O)CCN(C(=O)C3CC3)CC2)c1	i	i	22.4µM	i	i	i
Cn1cnc([N+](=O)[O-])c1[Se]c1nc(N)nc2c1ncn2[C@@H]1O[C@@H](CO)[C@H](O)[C@@H]1O	nt	nt	i[13.5 µM]	i	nt	i[7.66 µM]
Cc1cc(N2CCCC2)c(C)cc1C=O	i	i	14.1µM	i	i	i
COc1cc(OC)c(NC2(c3ccccc3)C(=O)c3ccccc3C2=O)cc1Cl	i	nt	nt	nt	nt	nt
COc1ccc(CNC(=O)CN(Cc2ccc(OC)cc2)C(=O)c2csnn2)cc1	nt	nt	2.2µM	nt	nt	i
CCN(CC)CCNC(=O)c1ccc(NC(=O)c2ccc(Cl)c(S(=O)(=O)Nc3ccccc3OC)c2)cc1	i	?	i	i	i	i
O=C(c1ccco1)[C@@H]1[C@@H]2C(=O)N(c3ccc(F)cc3)C(=O)[C@@H]2[C@H]2C=Cc3ccccc3N21	?	i	?	i	nt	i
CC(C)CCn1c(SCc2c(F)cccc2Cl)nc2ccsc2c1=O	i	nt	nt	nt	nt	nt
O=C(NCc1ccccc1)c1c2c(nc3ccccc13)C(=O)N(C1CCCCC1)C2	i	nt	nt	nt	nt	nt
COc1cccc(N=CC2=C(O)CC(C)(C)CC2=O)c1	i	-113	8.9µM	i	nt	i
CCCCc1ccc(C(=O)N/C(=C\c2ccc(C)cc2)C(=O)NC2CCCCC2)cc1	nt	nt	nt	nt	i	nt
COc1ccc(S(=O)(=O)Cc2ccc(C(=O)N3CCN(Cc4ccccc4)CC3)o2)cc1	i	?	13µM	i	i	i
O=C(NC(=S)Nc1ccccc1)c1cc(-c2ccccc2)nc2ccccc12	i	?	1.26µM	20µM	i	i
O=C1NC(=S)N/C1=C/c1cc([N+](=O)[O-])ccc1N1CCOCC1	i	nt	25.1µM	nt	nt	i
O=C(CSc1ccc(-c2ccco2)nn1)c1ccccc1	i	i	8.9µM	i	i	i
COc1ccc(CC(=O)Nc2ncc([N+](=O)[O-])s2)cc1OC	?	nt	20µM	nt	nt	i
O=C(Nc1ccc2c(c1)CCC2)C1CCN(c2c3c(nc4ncnn24)CCC3)CC1	?	i	15.8µM	?	i	i
COC(=O)C1CCN(c2csc3ccc(Cl)cc3c2=O)CC1	i	nt	nt	nt	nt	nt
CN(C)c1ccc(CNC(=O)C2(C)C=CCN2C(=O)c2ccccc2)cc1 (stereo not given)	nt	nt	18µM	i	nt	i
